Data from PubChem BioAssay (NCI).
The panel holds about 83,000 compounds, 20% with a hit somewhere; the sample as a whole holds those more often.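 48-hour exposure, single concentration, 96-well plates; percent growth endpoint where 0 means no net growth. Active: below 10.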 Values without a mark were called inactive. Active and inactive are the calls of the source.

What was measured:
Experiment in all cases: NCI-60 one-dose screen, 48 h (100 = growth as untreated, 0 = no growth, -100 = all killed)
Conditions in all cases: 10 µM unless noted
NCI-H23 lung = tested on: NCI-H23 lung
NCI-H226 lung = tested on: NCI-H226 lung
NCI-H322M lung = tested on: NCI-H322M lung
HOP-62 NSCLC = tested on: HOP-62 NSCLC
NCI-H460 lung = tested on: NCI-H460 lung
HOP-92 NSCLC = tested on: HOP-92 NSCLC
NCI-H522 lung = tested on: NCI-H522 lung
A549/ATCC NSCLC = tested on: A549/ATCC NSCLC
786-0 renal = tested on: 786-0 renal
COLO 205 colon = tested on: COLO 205 colon
DU-145 prostate = tested on: DU-145 prostate
K-562 leukemia = tested on: K-562 leukemia
MDA-MB-231 breast = tested on: MDA-MB-231 breast
RXF 393 renal = tested on: RXF 393 renal
SF-268 CNS = tested on: SF-268 CNS
SF-539 CNS = tested on: SF-539 CNS
UACC-257 melanoma = tested on: UACC-257 melanoma
M14 melanoma = tested on: M14 melanoma
MALME-3M melanoma = tested on: MALME-3M melanoma
SF-295 CNS = tested on: SF-295 CNS

Compound | growth (NCI-H23 lung) | growth (NCI-H226 lung) | growth (NCI-H322M lung) | growth (HOP-62 NSCLC) [%] | growth (NCI-H460 lung) | growth (HOP-92 NSCLC) | growth (NCI-H522 lung) | growth (A549/ATCC NSCLC) | growth (786-0 renal) | growth (COLO 205 colon) | growth (DU-145 prostate) [%] | growth (K-562 leukemia) | growth (MDA-MB-231 breast) | growth (RXF 393 renal) | growth (SF-268 CNS) [%] | growth (SF-539 CNS) [%] | growth (UACC-257 melanoma) | growth (M14 melanoma) | growth (MALME-3M melanoma) | growth (SF-295 CNS)
CCCCCCCCCCCCCCCCSC(=NCC)NCC | 39.4% | 85.7% | 17.4% | 25.9 | -83.9% (active) | -21.3% (active) | 23.5% | -19.9% (active) | 11.1% | -98.7% (active) | 36 | -59.8% (active) | -18.4% (active) | 6.55% (active) | 39.5 | 32.8 | -12.4% (active) | -49.8% (active) |  | 
CC(C)=C1C=C2CC[C@@H]3[C@](C)(CCC[C@@]3(C)C(=O)O)[C@H]2CC1 | 101% | 103% | 94.8% | 93.6 | 106% | 97.2% | 96.2% |  | 95.9% | 107% | 105 | 84.3% | 99.6% | 112% | 97 | 97.5 |  |  | 91.3% | 95.8%
COc1ccc2nc3cc([N+](=O)[O-])ccc3c(NNc3ccccc3)c2c1 | 66.6% | 63.8% | 86.9% | 37 | 82.4% | 14.8% | 85% |  | -18.8% (active) | 99.8% | 89.6 | 90.5% | 66.5% | 46.9% | 56.8 | 22.6 | 101% |  | 90.9% | 56%
O=C(CCl)N1c2ccccc2Sc2c1ccc1ccccc21 | 48.6% | 68.1% | 106% | 90.6 | 81.7% | 64.6% | -79.2% (active) | 95.2% | 88.9% | 65.7% | 93.9 | 55.7% | 76.4% | 70.4% | 70.4 | 84.7 | 89.4% | 61.1% |  | 94.5%
CCOc1cc(F)c([N+](=O)[O-])cc1[N+](=O)[O-] | 38.9% | 95.3% | 103% | 93.8 | 106% | 72.1% | -55.7% (active) | 90.9% | 59.9% | -48.4% (active) |  | 0.671% (active) | 37.9% | 12.4% | 77.6 |  | 56.5% | 30.5% | -19.2% (active) | 96.9%
CC(/C=N/NC(N)=S)Cc1ccc(C(C)C)cc1 (stereo not given) | 51% | 66.6% | 104% | 89.1 | 82.8% | 69.9% | -26.6% (active) | 89.5% | 51% | 68% | 129 |  | 85.4% | 69.2% | 129 | 59 | 69.9% | 74.2% | 82.9% | 73.2%
CCN(CC)CCNc1ccc([N+](=O)[O-])c2sc3ccccc3c(=O)c12 | 34.6% | 18.4% | 14.2% | 16.9 | 3.12% (active) | 16.9% | 12.7% | 7.92% (active) | 37.2% | 1.96% (active) |  | 10.2% | 56.2% | 5.72% (active) | 32.2 | 21.9 | 29.3% | 34.1% | -8.2% (active) | 7.95% (active)
O=C1C=CC(=O)N1c1cc(Cl)c(Cl)cc1Cl | 100% | 100% | 90.6% | 100 | 107% | 107% | 84.4% | 103% | 96% |  | 109 | 93.9% | 120% | 106% | 102 | 109 | 101% | 103% | 96.6% | 97.5%
CCCC[n+]1c(/C=C\c2c(OC)cc(OC)cc2OC)ccc2ccccc21 | -4.06% (active) | 9.84% (active) | 4.8% (active) | 13.8 | -43.2% (active) | -20% (active) | -73.4% (active) |  | 21.5% | -53.3% (active) | 23 | 0.911% (active) | -15.1% (active) |  | 22 | 10.3 | -41.5% (active) | 9% (active) | 13% | -74.7% (active)
